Screening data as filed in PubChem BioAssay.
Tau FP inhib – inhibitors of human tau fibril formation. P10636. K18 P301L tau heparin fibrillization, Alexa594 FP, 6 h. Potency, µM (titrated, usually from 57.7 µM), actives largely listed as inhibitors. hit rate 0.39% among 280,000. AID 1468; also: nearly all actives have a fitted effect of over 55% in size
Target sequence (P10636 561-689 P618L limits assumed): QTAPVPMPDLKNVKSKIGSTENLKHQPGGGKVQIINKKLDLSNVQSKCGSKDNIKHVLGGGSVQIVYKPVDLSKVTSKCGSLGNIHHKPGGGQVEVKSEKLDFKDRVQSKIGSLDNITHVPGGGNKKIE
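K18 P301L tau (15 uM unlabeled/0.24 uM Alexa 594-labeled, final) + compound + heparin 20 uM final; 100 mM NaOAc pH 7; 6 hr 37 C; ThT 30 uM final added, 1 hr RT; FP ex 555/em 632 nm.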
TR SRC2 fluor cs – Texas Red fluorescence interference in TRb-SRC2 counter-screen; Potency, µM (doses to about 106 µM); hit rate 0.29% among 280,000; TRb/SRC2 Texas Red total fluorescence interference; active = well fitted curve in either direction with a large enough effect; inconclusive = small, poorly fitted or top-dose-only effect
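Human TRb ligand-binding domain at 0.6 uM with 20 nM Texas Red SRC2 peptide in Tris buffer containing 1 uM T3 and 5% DMSO, incubated with compound 5 h at ambient temperature. Total fluorescence (555/632 nm) calculated as parallel + 2 × perpendicular.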
Tau fluor cs – counter-screen for tau fibril formation inhibitors. tau K18 P301L Alexa594 fluorescence, heparin fibrillization. Potency, µM (top dose mostly 57.7 µM). hit rate 0.93% among 280,000. AID 1463; also: nearly all actives have a fitted effect of over 55% in size
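Human tau K18 P301L (15 uM unlabeled, 0.24 uM Alexa 594-labeled) in 100 mM sodium acetate pH 7 with 20 uM heparin, 6 hr at 37 C. ThT 30 uM added, 1 hr ambient; Alexa 594 FP and total fluorescence read at 555/632 nm.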
Tau fibril ThT – tau fibrillization inhibition (ThT binding); recombinant tau K18 P301L (four-repeat tau fragment), heparin-induced fibrillization, ThT fluorescence; Potency, µM (doses to about 57.4 µM), hits mostly inhibitors; hit rate 2.1% among 270,000; AID 1460; also: nearly all actives have a fitted effect of over 55% in size
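Heparin-induced (20 uM) aggregation of recombinant human K18 P301L tau, 15 uM unlabeled with 0.24 uM labeled, pH 7 acetate buffer, 6 hr at 37 C with compound. Fibrils quantified by 30 uM ThT fluorescence after 1 hr ambient incubation.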
TRb SRC2 PPI – inhibitors of human thyroid hormone receptor beta-SRC2 interaction. TRbeta-SRC2 peptide binding, fluorescence polarization; receptor liganded with 1 µM T3. Potency, µM (doses to about 106 µM), usual class: inhibitors. AID 1469. hit rate 0.065% among 280,000. P10828; also: nearly all actives have a fitted effect of over 50% in size
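Decrease in fluorescence polarization of 20 nM Texas Red SRC2 coactivator peptide flagged inhibition of its binding to 0.6 uM TRb LBD; 1 uM T3 included, incubation 5 hr, ex 555/em 632 nm.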
RGS12 GoLoco inh – inhibitors of human Gai1-RGS12 GoLoco interaction (red fluorophore); P63096; Gai1:RGS12 GoLoco peptide FP, rhodamine, 10 min; Potency, µM (titrated, usually from 61.6 µM), hits mostly inhibitors; hit rate 0.44% among 230,000; active = well fitted inhibition curve with a large enough effect, not every such curve was filed as active; inactive = no such curve, though single readings can be large or run the other way; also: nearly all actives have a fitted effect of over 30% in size
Target sequence (P63096 whole entry, looked up): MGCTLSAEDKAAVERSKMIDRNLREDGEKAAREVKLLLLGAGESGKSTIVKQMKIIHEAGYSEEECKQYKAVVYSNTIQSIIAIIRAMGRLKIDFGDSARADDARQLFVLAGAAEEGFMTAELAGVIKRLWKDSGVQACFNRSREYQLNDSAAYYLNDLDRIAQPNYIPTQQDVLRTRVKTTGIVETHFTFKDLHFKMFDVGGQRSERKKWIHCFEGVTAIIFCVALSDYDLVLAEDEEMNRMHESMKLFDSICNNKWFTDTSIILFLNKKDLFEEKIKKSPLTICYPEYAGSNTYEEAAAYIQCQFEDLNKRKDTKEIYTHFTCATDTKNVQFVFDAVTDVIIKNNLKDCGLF
Of the large screens only hits and unclear results are named; the others gave an inactive call; ! = not confirmed by another sample; [ ] = dose if it differs, or a comment. Only some compounds are listed: those with a hit (about 3.1% of all), similar ones and a draw of the others. Unless noted, calls follow the shape of the dose curve; as a rule, active = well fitted curve in the direction sought with a large enough effect; inconclusive = small, poorly fitted or top-dose-only effect, or another doubt; inactive = no such curve, though single readings can be large; an effect the other way counts as inactive or inconclusive.

OCC1O[C@H](O)C(Cl)C(O)C1O (stereo partly drawn)	none
C#CCNC(=O)C1=C[C@H](c2ccccc2)C[C@H](OCCCCO)O1	none
O=C(Cn1c(=O)n(Cc2ccco2)c(=O)c2ccc(C(=O)NC3CCCC3)cc21)Nc1ccc(F)cc1	Tau FP inhib 15.8µM, Tau fluor cs inconclusive, Tau fibril ThT inconclusive (no result: RGS12 GoLoco inh)
COc1c(O)ccc(/C=C(\C#N)c2nc3ccccc3[nH]2)c1[N+](=O)[O-]	Tau fluor cs inconclusive, Tau fibril ThT 7.1µM
Cc1cc([N+](=O)[O-])c(C)cc1-c1ccc(/C=N/NC(=O)c2cccnc2)o1	Tau FP inhib inconclusive, Tau fluor cs inconclusive, Tau fibril ThT 7.1µM
COc1ccccc1C(=O)/C=C/c1ccc(N2CCCCC2)c([N+](=O)[O-])c1	Tau fluor cs inconclusive, Tau fibril ThT 4µM
CC(C)n1c(O)c(/C=C2\C=Nc3ccccc32)sc1=Nc1ccccc1	Tau fluor cs inconclusive
CC(=O)c1sc2nc(C)c3c(c2c1N)CCCC3	Tau fibril ThT inconclusive
CCOC(=O)c1[nH]c(CO)c(C(=O)OCC)c1C	none
COc1ccc(NC(=O)/C(C#N)=C/C=C/c2ccco2)cc1	Tau fibril ThT 7.08µM
CN(C)c1ccc(NC(=O)Cn2cc(S(=O)(=O)Cc3ccccc3Cl)c3ccccc32)cc1	Tau fluor cs 11µM[quencher], Tau fibril ThT inconclusive (no result: RGS12 GoLoco inh)
Cc1cc2c(c(=O)o1)C(CCC1CCCCC1)C(C#N)=C(N)O2 (stereo not drawn)	none
O=C(CCN1C(=O)/C(=C/C=C/c2ccccc2)SC1=S)Nc1nc2ccccc2s1	Tau fibril ThT 3.55µM
CCN1CCN(Cc2ccc(NC(=O)c3cc(NC(=O)c4nccnc4N)cc(OC)c3)cc2C(F)(F)F)CC1	none
CCOc1ncccc1C(=O)Nc1ccc(F)cc1	none
O=C(N/N=C/c1ccc(-c2ccc(S(=O)(=O)Nc3ncccn3)cc2)o1)c1cc2ccccc2cc1O	Tau FP inhib inconclusive, TR SRC2 fluor cs 15.8µM[quencher], Tau fluor cs inconclusive, Tau fibril ThT 14.1µM, TRb SRC2 PPI inconclusive
Cc1ccccc1-c1cc(C(=O)Nc2sc(C)c(C)c2C(N)=O)c2ccccc2n1	Tau FP inhib inconclusive, Tau fluor cs inconclusive, Tau fibril ThT 22.4µM
O=C(O)Cc1sc(Nc2ccccc2)nc1-c1ccc(Cl)cc1	Tau fluor cs inconclusive, Tau fibril ThT inconclusive
CN(C)S(=O)(=O)c1ccc(C(=O)NCCSc2c(-c3ccc(Br)cc3)[nH]c3ccccc23)cc1	Tau FP inhib inconclusive, Tau fluor cs 4.5µM[quencher] (no result: RGS12 GoLoco inh)
CC1(OC(=O)C2CCCC2)C(=O)C=C2C=C(c3ccsc3)N(C3CCCC3)C=C2C1=O (stereo not drawn)	Tau fibril ThT inconclusive
S=c1[nH]nc(-c2ccc(Cl)cc2Cl)n1Cc1ccccc1	none
Cc1ccc(-n2ncc(C(=O)Nc3ccc4c(c3)OCCO4)c2C2CCN(C(=O)OC(C)(C)C)CC2)cc1	Tau FP inhib inconclusive, TR SRC2 fluor cs inconclusive, Tau fluor cs inconclusive, Tau fibril ThT inconclusive (no result: RGS12 GoLoco inh)
COc1ccc(-c2ccc(C3C(C#N)=C(N)Oc4n[nH]c(C)c43)o2)cc1 (stereo not drawn)	Tau fluor cs inconclusive, Tau fibril ThT 4.5µM
CN(N=O)C(=O)N[C@H]1C(O)C(O)C(CO)O[C@@H]1O (stereo partly drawn)	RGS12 GoLoco inh 20µM
O=C(NN1C(=O)/C(=C/C=C/c2ccco2)SC1=S)c1ccncc1	Tau FP inhib inconclusive, Tau fluor cs inconclusive (no result: Tau fibril ThT)
CC1=NN(C(=O)c2ccncc2)C(=O)[C@@H]1N=Nc1ccc2ccccc2c1	none (no result: Tau FP inhib, TR SRC2 fluor cs, Tau fluor cs, Tau fibril ThT, TRb SRC2 PPI)
N#CC1=C(N)Oc2n[nH]c(-c3cccs3)c2C1c1cccs1 (stereo not drawn)	Tau fluor cs inconclusive, Tau fibril ThT 28µM
Cc1[nH]c2ccccc2c1/C=C/c1cc[n+](C)cc1	Tau fibril ThT inconclusive, RGS12 GoLoco inh 2.8µM
CCN1/C(=C/c2ccc3ccccc3[n+]2CC)C=Cc2ccccc21	Tau fibril ThT 3.16µM
O=C(CCC(=O)c1cccs1)Nc1nnc(C2CC2)s1	none
COC(=O)C(N)Cc1ccc(O)c(O)c1 (stereo not drawn)	Tau fibril ThT inconclusive
